A selection: hits, their analogues and other compounds. The true share with any hit is near 14%.
Marburg entry inh: blocks Marburg virus binding to or entry into cells; Marburg virus pseudotyped entry inhibition, cell reporter; Potency, µM (top dose mostly 37.8 µM), hits mostly inhibitors; hit rate 1.8% among 300,000; AID 540276; calls by dose curve; tested in HEK293 cells
HCV inh: blocks hepatitis C virus; Huh7.5.1 HCVcc-Cre infection, luciferase reporter, 44 h; Potency, µM (highest dose often 41.8 µM), actives largely listed as inhibitors; hit rate 3.4% among 340,000
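Seed cells (1,000/well) for 4 h; treat with compound and infect with HCVcc-Cre, moi about 0.5. Incubate 44 h, then detect luciferase activity.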
HCMV inh: human cytomegalovirus inhibition; hit rate 4.5% among 410,000; activity change, negative = inhibition, % at 57.5 µM; HFF cells, HCMV-luciferase reporter, 72 h; hits give low values; in the data active = activity change below about -60%; inconclusive = no clear call, values can overlap the other calls; inactive = above about -39%
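Compounds were evaluated in HFFs infected with an HCMV luciferase reporter virus (MOI 1 PFU/cell). Luciferase in lysates collected 72 h post infection served as the replication measure.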
Pf growth 48h: inhibits P. falciparum growth in the first generation, 48 h | P. falciparum luciferase growth in erythrocytes, 48 h | Potency, µM (highest dose often 28.7 µM), hits mostly inhibitors | hit rate 5.9% among 310,000 | AID 504832
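A one-generation exposure of luciferase-tagged malaria parasites in RPMI 1640/Albumax erythrocyte culture, 37 C and 5% CO2. Inhibition is inferred from decreased luminescence after adding detection reagent.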
Lassa entry inh: inhibitors of Lassa virus binding or cell entry; AID 540256; Lassa virus pseudotype entry inhibition, cell reporter; Potency, µM (series often up to 37.9 µM), most hits filed as inhibitors; hit rate 1.2% among 300,000; calls by dose curve; tested in HEK293 cells; also: nearly all actives have a fitted effect of over 50% in size
Pf growth 96h: inhibits malaria parasite growth, 96 h; P. falciparum luciferase reporter growth, 96 h; Potency, µM (top dose mostly 28.7 µM), usual class: inhibitors; hit rate 6.9% among 320,000; AID 504834
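Plates of compound plus infected erythrocytes (2% hematocrit, 0.05% parasitemia final) incubate 96 hours, 37 C, 5% CO2. Detection reagent added; reduced luminescence from the parasites' luciferase reporter flags inhibition.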
Hits are given with their value; – = inactive; ? = inconclusive; · = not tested or not shown; [ ] = another dose, or the depositor's remark. Unless noted, calls follow the shape of the dose curve; as a rule, active = well fitted inhibition curve with a large enough effect; inconclusive = small, poorly fitted or top-dose-only effect, or another doubt; inactive = no such curve, though single readings can be large or run the other way.

SMILES	Marburg entry inh	HCV inh	HCMV inh	Pf growth 48h	Lassa entry inh	Pf growth 96h
N#Cc1sc2nc(-c3ccccc3)cc(-c3ccco3)c2c1N	–	13µM	–	?	?	–
COc1cccc(N/C(SCc2cccc([N+](=O)[O-])c2)=C(/C#N)C(N)=O)c1	?	–	–	?	?	–
Cc1ccccc1NC(=O)Cn1c(=O)oc2ccccc21	·	–	–	–	·	4.1µM
CN1C(=S)SC(/[N+]([O-])=C\c2ccccc2)C1(C)C (stereo unspecified)	–	–	–	–	–	–
COCCOc1ccc(C(F)(F)F)cc1NC(=O)COC(=O)C12CC3CC(CC(O)(C3)C1)C2	–	–	–	2.3µM	–	?
Cc1cc(C=O)c(C)n1CC1CCCO1 (stereo unspecified)	–	–	–	–	–	·
COc1cc(NC(=O)Nc2nnc([C@H]3C[C@H](O)[C@@H](CO)O3)s2)cc(OC)c1	·	·	–	·	·	·
CC(C)(c1ccccc1)c1ccc(OCCn2cnc3ccccc3c2=O)cc1	–	?	–	·	–	–
Cc1ccc(Cn2c(=N)n(CC(O)c3ccco3)c3ccccc32)cc1 (stereo unspecified)	11µM	?	–	?	–	·
Cc1cc(C)c(C)c(S(=O)(=O)ON2C(=O)c3ccccc3C2=O)c1C	?	?	-76	–	?	–
CC(=O)c1ccc(OCc2cc(C(=O)N(C)CCOc3ccc(C)cc3)no2)cc1	·	13µM	–	–	·	–
CC(C(=O)N1CCc2ccccc21)N1CCN(S(=O)(=O)c2ccc3c(c2)OCCCO3)CC1 (stereo unspecified)	·	?	–	·	·	·
CSc1ccc(CN2CCC(n3nccc3NC(=O)CCCc3ccccc3)CC2)cc1	?	?	-68.3	–	?	?
Cc1cccc(-n2c3nc(=O)n(C)c(=O)c-3cc3ccc(Cl)cc32)c1C	–	·	–	·	–	·
Cc1ccc(-n2c(CNc3cccc(Cl)c3)n[nH]c2=S)cc1	?	–	–	8.3µM	–	–
CC(=O)NC1=C(C#N)C(c2ccccc2)c2c(ccc3ccccc23)O1 (stereo unspecified)	10µM	?	–	·	?	?
N#Cc1cccc2c1-c1ccccc1/C2=N/NC(N)=S	?	13µM	·	–[0.00184 µM]	?	?
O=S(=O)(/N=C(/Nc1cccc2ccccc12)c1ccccc1)c1cccs1	?	–	–	?	–	12µM
COC(=O)[C@@]1(Cc2ccc(OC)cc2)[C@H]2c3cc(C(=O)N4CCCC4)n(CCN4CCNC4=O)c3C[C@H]2CN1C(=O)c1ccccc1	–	–[8.37 µM]	·	1.9µM	–	1.7µM
CCN1CCN(c2ccc(S(=O)(=O)N3CCCCC3)cc2NC(=O)C(C)Oc2ccc(F)cc2)CC1 (stereo unspecified)	?	?	–	8.28µM	?	–

Compound activity (PubChem BioAssay)
